Mdm2 MdmX PPI – inhibitors of human Mdm2-MdmX association, primary screen, cell-based, luminescence, split luciferase, SaOS-2, uHTS. 330,000 compounds, 3% hits. inhibition, % at 8 µM. SaOS-2 split-luciferase Mdm2/MdmX complementation. AID 485346, 2010;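 active means inhibition of at least 50% at 8 µM in the primary screen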
Target sequence (O15151 whole entry, looked up): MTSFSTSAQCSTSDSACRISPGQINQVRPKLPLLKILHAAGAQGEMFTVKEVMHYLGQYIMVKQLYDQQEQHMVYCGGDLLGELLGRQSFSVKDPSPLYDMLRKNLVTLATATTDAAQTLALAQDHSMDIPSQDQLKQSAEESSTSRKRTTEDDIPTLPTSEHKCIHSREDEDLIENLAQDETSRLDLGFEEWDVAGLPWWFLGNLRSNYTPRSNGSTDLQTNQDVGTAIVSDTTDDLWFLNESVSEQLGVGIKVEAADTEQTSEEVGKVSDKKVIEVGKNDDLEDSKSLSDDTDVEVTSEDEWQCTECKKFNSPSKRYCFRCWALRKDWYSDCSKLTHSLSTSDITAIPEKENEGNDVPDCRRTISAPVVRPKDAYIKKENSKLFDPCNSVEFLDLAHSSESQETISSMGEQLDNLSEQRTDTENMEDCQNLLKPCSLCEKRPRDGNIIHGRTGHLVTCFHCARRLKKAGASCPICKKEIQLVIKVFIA
Target sequence (Q00987 whole entry, looked up): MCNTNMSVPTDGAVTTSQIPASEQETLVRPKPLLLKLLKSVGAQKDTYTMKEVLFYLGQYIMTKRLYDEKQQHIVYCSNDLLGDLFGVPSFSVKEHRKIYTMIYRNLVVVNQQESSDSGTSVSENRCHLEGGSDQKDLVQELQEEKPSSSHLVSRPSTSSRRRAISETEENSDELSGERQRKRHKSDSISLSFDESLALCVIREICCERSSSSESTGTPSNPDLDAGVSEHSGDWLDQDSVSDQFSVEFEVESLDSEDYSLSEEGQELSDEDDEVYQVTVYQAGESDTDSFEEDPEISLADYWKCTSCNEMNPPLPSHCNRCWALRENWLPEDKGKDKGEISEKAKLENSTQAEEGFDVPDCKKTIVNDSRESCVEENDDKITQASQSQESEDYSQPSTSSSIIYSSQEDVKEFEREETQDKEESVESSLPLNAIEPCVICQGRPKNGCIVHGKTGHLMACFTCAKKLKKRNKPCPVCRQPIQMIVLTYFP
Jurkat NFkB inh – inhibitors of induced NF-kB luciferase reporter, primary screen, TCR NF-kB activation inhibitor project, cell-based, luminescence, uHTS. Jurkat, PMA/ionomycin-induced NF-kB luciferase reporter. inhibition, % at 4 µM. 330,000 compounds, 0.53% hits; in the data active means inhibition above about 50%
Beta apoptosis – inhibitors of cytokine-induced beta cell apoptosis, primary screen, luminescence. INS-1E cytokine-induced death, ATP luminescence, 48 h; percent of positive-control rescue, neutral wells zero. AID 435005, 2010. 300,000 compounds, 0.8% hits. protection from apoptosis, % (no concentration beside the values);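 active means Every replicate reaches about 75%, or at least half do and their mean reaches it too, limit read from the data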;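 further: higher means more ATP so stronger rescue from cytokine killing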
697 NFkB inh – inhibitors of PMA/ionomycin-induced NF-kB reporter, 697 cells, primary screen, B-cell NF-kB inhibitor project, cell-based, luminescence, uHTS; inhibition, % at 4 µM; AID 435022, 2010; 697 B-cell NF-kB luciferase reporter, 16 h; 330,000 compounds, 0.33% hits; in the data active means inhibition above about 35%
Gli-Sufu block – Gli-Sufu pathway antagonists, primary screen, luciferase luminescence, Sufu-KO-LIGHT cells, uHTS; 340,000 compounds, 0.74% hits; Sufu-KO-LIGHT fibroblasts, Gli luciferase reporter luminescence; inhibition, % at 5 µM; AID 588413, 2011;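 active means inhibition above about 55%, limit read from the data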
Mdm2-MdmX conf – Mdm2-MdmX complex disruptors, retested hits, confirmation, luminescence, single concentration; inhibition, % at 8 µM; Mdm2-MdmX binding, luminescent assay; 10,000 compounds, 55% hits; AID 489028, 2010; shares compounds with Mdm2 MdmX PPI; in the data active means inhibition above about 40%
Full FLuc ctr – full-length luciferase signal inhibition, confirmation, counter-screen for Mdm2/MdmX interaction inhibitor project, cell-based, single concentration, SaOS-2. 6,200 compounds, 77% hits. inhibition, % at 8 µM. SaOS-2 full-length luciferase counterscreen, luminescence. shares compounds with Mdm2 MdmX PPI;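 active means mean inhibition at 8 µM reaching about 37%, which flags the compound as non-specific, limit read from the data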;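 further: p53-null SaOS-2 cells with luciferase driven by a doxycycline-inducible promoter; compound on cells about two nights before reading with doxycycline added after day one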
A number is an active result; - = inactive; . = no result given. Rows were chosen to be rich in hits. Some 4% of all compounds tested hit in one or more screens of this group.

SMILES	Mdm2 MdmX PPI	Jurkat NFkB inh	Beta apoptosis	697 NFkB inh	Gli-Sufu block	Mdm2-MdmX conf	others
CN(C)CCCN(C(=O)c1ccc(S(=O)(=O)N2CCCCC2)cc1)c1nc2cc3c(cc2s1)OCO3	-	-	-	-	-	.
O=C(N[C@@H]1C/C=C\C[C@H](CC(=O)N(CCO)Cc2ccccc2)C(=O)N[C@@H](Cc2ccccc2)COC1=O)OCC1c2ccccc2-c2ccccc21	93	-	-	-	-	43	Full FLuc ctr=59
COc1ccc(CNC(=O)C2Cc3cc(S(=O)(=O)N4CCCC4)ccc3N2C(C)=O)c(OC)c1 (centres undefined)	-	-	.	-	-	.
COc1ccccc1NC(=O)Nc1nc(CC(=O)N2CCN(c3ccc(F)cc3)CC2)cs1	70	-	.	-	-	40	Full FLuc ctr=83
C=CCOc1ccc(C2C(C(=O)c3ccco3)=C(O)C(=O)N2c2nnc(C)s2)cc1 (centres undefined)	-	-	-	-	-	.
N#Cc1cc(Nc2c(N)nc[nH]c2=O)c([N+](=O)[O-])cc1C#N	-	-	-	-	-	.
CCCN(CCC)CCCNC(=S)Nc1ccc2nc(N3CCN(CC)CC3)cc(C)c2c1	53	-	-	-	-	-
CC(=O)c1ccc(S(=O)(=O)N2CCN(c3ccccc3F)CC2)cc1	-	-	-	-	-	.
COc1ccc2[nH]c(C(=O)Nc3ccc(C)c(F)c3)cc2c1	-	-	-	-	-	.
Cc1ccc(S(=O)(=O)N2c3ccccc3-c3c(ssc3=S)C2(C)C)cc1	-	-	-	-	-	.
O=C(NC(=S)Nc1cccc2cnccc12)c1ccccc1	61	-	-	-	-	-
COc1ccc(-c2csc(NC(=S)NC(=O)/C=C/c3ccccc3)n2)cc1Br	55	-	-	-	-	-
O=C(Cc1cnc2ncnn2c1)N1CCc2c([nH]c3ccccc23)C1c1ccccn1 (centres undefined)	-	-	-	-	-	.
COc1ccc2c(c1O)C(=O)c1ccccc1C2=O	-	-	-	-	.	.
O=C(Nc1ccc(NC(=O)c2ccc(Cl)c(S(=O)(=O)N3CCOCC3)c2)cc1)c1ccccc1	58	-	-	-	-	45	Full FLuc ctr=48
CCOc1ccc(C(=O)N/N=C(\c2ccccc2)c2ccccn2)cc1	71	-	97	-	-	87	Full FLuc ctr=-
O=c1c2cc(Cl)ccc2nc(-c2ccc(Cl)c(Cl)c2)n1O	72.1	-	-	-	-	83.2	Full FLuc ctr=-
CCOC(=O)C(CC)(CC)C(=O)/C=C/c1cccc(Br)c1	96.8	-	-	-	-	65.5	Full FLuc ctr=-
C=C1C(=O)[C@@]23[C@H](O)C[C@@H]4C(C)(C)CC[C@H](O)[C@]4(C)[C@@H]2C[C@H](O)[C@@H]1[C@H]3O	83	-	-	-	-	-
Cn1ncc2c(Nc3ccc(Cl)c(Cl)c3)ncnc21	-	-	-	-	-	.
O=C(NC1=NCCS1)c1ccccc1OCc1ccc(F)cc1	-	-	-	-	-	.
COC(=O)c1cc(-c2ccc(OC)c(OC)c2)c2c(=O)[nH]c(=O)n(C)c2n1	50	-	-	-	.	-
COC(=O)CSc1nc2ccc(NC(=O)CSc3nnnn3Cc3ccccc3)cc2s1	94.2	-	-	-	-	-
COc1ccc(OC)c(C(=O)/C=C/c2cccnc2)c1	68	-	-	-	-	-	Full FLuc ctr=56
Nc1ccc(C(=O)NNC(=O)C2COc3ccccc3O2)cc1[N+](=O)[O-] (centres undefined)	-	-	-	-	-	.
SMILES	Mdm2 MdmX PPI	Jurkat NFkB inh	Beta apoptosis	697 NFkB inh	Gli-Sufu block	Mdm2-MdmX conf	others
CCOC(=O)Cc1csc(Nc2ccc(Cl)cc2)n1	-	-	-	-	-	.
NCCCn1c(C(=O)c2cc(Cl)c(N)c(Cl)c2)c2ccc([N+](=O)[O-])cc2[n+]1[O-]	65.8	-	86.9	-	-	53.5	Full FLuc ctr=63.3
CCC(=O)NC(c1ccc(OC)cc1)c1c(O)ccc2ccccc12 (centres undefined)	63	-	-	-	-	62	Full FLuc ctr=71
O=C1[C@H](Oc2ccccc2)[C@@H](c2ccncc2)N1c1ccncc1	-	.	.	-	-	.
CCc1ccc(OCCCCN(C)Cc2ccccc2)cc1	-	-	.	-	-	.
Cc1ccc(Cl)c2c1NC(=O)C2=O	-	-	-	-	-	.
c1ccc2oc(-c3ccc(Nc4nc(N5CCOCC5)nc(N5CCOCC5)n4)cc3)nc2c1	.	.	.	.	-	.
COc1ccc2ccccc2c1/C=N/NC(=O)c1cccc(Br)c1	-	-	-	-	-	.
O=c1[nH]nc(N/N=C/c2ccccc2OC(F)F)c(=O)[nH]1	-	-	-	-	-	.
CC(=O)N1c2ccc(S(=O)(=O)NC(CC(=O)O)c3ccc(Br)cc3)cc2CC1C (centres undefined)	-	-	-	-	-	.
COc1ccc(O)c(C(=O)CC(=O)c2ccncc2)c1	.	.	.	.	-	.
Cc1cc(C)cc(OCc2nc3ncc(Br)cc3[nH]2)c1	81.2	-	-	-	-	73.7	Full FLuc ctr=-
CC(=O)N1CCN(c2ccccc2NC(=O)COc2ccccc2C)CC1	-	-	-	-	-	.
COc1ccc(C(C(=O)NCC2CCCO2)N(Cc2cccs2)C(=O)c2snc(C(N)=O)c2N)cc1 (centres undefined)	52	-	-	-	-	49	Full FLuc ctr=88
COc1ccc(NC(=O)c2ccc(NCCCN3CCOCC3)c([N+](=O)[O-])c2)cc1	-	-	-	-	-	.
NC(=O)c1sc2nc(-c3ccccc3)c3c(c2c1N)CCCC3	-	-	-	-	-	.
CN1CCN(C(c2ccc(C(F)(F)F)cc2)c2ccc3cccnc3c2O)CC1 (centres undefined)	74	-	81	-	-	73	Full FLuc ctr=-
CCOc1cccc2sc(NC(=O)CCS(=O)(=O)c3ccccc3)nc12	70	-	-	-	-	66	Full FLuc ctr=-
Cc1ccc(NC(=S)N(C)C(c2ccccc2)c2ccccc2)cc1C	59.0	-	-	-	-	-
